About 83,000 compounds went through this panel and 20% of them were active in at least one assay; those are over-represented in the sample as a whole.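 Method: cells in 96-well plates; compound added at one concentration; 48 h incubation; percent growth measured; values under 10 scored active.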 Unmarked numbers belong to inactive results. Activity calls are given as the source filed them.
Legend:
Experiment in all cases: NCI-60 one-dose screen, 48 h (100 = growth as untreated, 0 = no growth, -100 = all killed)
Settings in all cases: 10 µM unless noted
HCT-15 colon = test system: HCT-15 colon
HT29 colon = test system: HT29 colon
SNB-75 CNS = test system: SNB-75 CNS
SNB-19 CNS = test system: SNB-19 CNS
U251 CNS = test system: U251 CNS
PC-3 prostate = test system: PC-3 prostate
SK-MEL-5 melanoma = test system: SK-MEL-5 melanoma
UACC-62 melanoma = test system: UACC-62 melanoma
LOX IMVI melanoma = test system: LOX IMVI melanoma
SK-MEL-28 melanoma = test system: SK-MEL-28 melanoma

| Compound | growth (HCT-15 colon) | growth (HT29 colon) | growth (SNB-75 CNS) | growth (SNB-19 CNS) | growth (U251 CNS) | growth (PC-3 prostate) | growth (SK-MEL-5 melanoma) | growth (UACC-62 melanoma) | growth (LOX IMVI melanoma) | growth (SK-MEL-28 melanoma) |
| --- | --- | --- | --- | --- | --- | --- | --- | --- | --- | --- |
| O=C(Nc1ccc(Oc2cccc(Cl)c2)c(Cl)c1)c1cnccn1 | 23.3% | 2.14% (active) | -20.9% (active) | 33.5% | 16.5% | 11.1% | 25.8% | 28.4% | 29.9% | 64.9% |
| N#Cc1ccc2c(c1)C(=O)c1c-2n(CCCN)c(=O)c2cc([N+](=O)[O-])ccc12 | -90.8% (active) | -100% (active) | -100% (active) | -85.1% (active) | -100% (active) | -74.4% (active) | -100% (active) | -100% (active) | -100% (active) | -100% (active) |
| Cn1ccc(=O)c(C(=O)Nc2nsc3ccc([N+](=O)[O-])cc23)c1 | 54.9% | 68.2% | 72.1% | 91.3% | 63.1% | 56.8% | 87.4% | 32.6% | 51.3% | 78.3% |
| Nc1ncnc2c1c(-c1cccc(Cl)c1)nn2CC(=O)N1CCOCC1 | 101% | 99.7% | 94.2% | 93.9% | 102% | 96.6% | 101% | 93.7% | 103% | 105% |
| c1csc(-c2ccc(CNc3c4ccccc4nc4ccccc34)cc2)c1 | -66.2% (active) | -46.8% (active) | 36.1% | 46.2% | -72.7% (active) | 24% | -90.7% (active) | 64.5% | -90.7% (active) | -86% (active) |
| Cn1cc(-c2csc(-c3c[nH]c4ccc(Br)cc34)n2)c2ccnc(Cl)c21 | -0.791% (active) | 20.8% | 85.2% | 81.7% | 33.4% | 50.2% | 71.7% | 68.8% | 26.2% | 71.7% |
| O=C(Nc1ccc(Oc2cccc(Cl)c2)c(Cl)c1)c1cccnc1 | 36.8% | 8.57% (active) | -23.2% (active) | 41.3% | 23.9% | 14.9% | 14.5% | 37.6% | 51.7% | 63.8% |
| O=C(/C=C/c1ccccc1)Nc1ncc(Cc2ccccc2Cl)s1 | 16% | 6.09% (active) | 15.8% | 30.5% | 27.2% | 25.8% | 34.3% | 34.1% | 21.3% | 55.7% |
| Cn1cc(-c2csc(-c3c[nH]c4ccccc34)n2)c2cnccc21 | -59.7% (active) | -1.85% (active) | 80.6% | 48.8% | -25.2% (active) | 48.4% | 51.9% | -52.7% (active) | -84.9% (active) | -51.5% (active) |
| COc1ccc(F)cc1/C=C/C(=O)/C=C(/C=C/c1cc(F)ccc1OC)OB(F)F | 9.21% (active) | 18% | 83.7% | 72.4% | 14% | 29% | 53.6% | 14.8% | 3.94% (active) | 48.1% |
| O=C1Nc2ccccc2/C1=C/c1nc2ccccc2c(=O)[nH]1 | 72.6% | 105% | 88.9% | 95.5% | 96.3% | 77.7% | 94.4% | 96.1% | 82.1% | 109% |
| COc1cc(NS(=O)(=O)c2ccc(-c3cnc(C4CC4)o3)cc2)ccc1F | 20.9% | 2.64% (active) | -15.8% (active) | 25.6% | 22.1% | 33.9% | 15.5% | 31.6% | 35% | 65.2% |
| OB1OCc2cc(/C=C/c3cccc(C(F)(F)F)c3)ccc21 | 17.8% | 25.9% | -19.3% (active) | 20.8% | 0.414% (active) | 23.6% | -14.1% (active) | 19.9% | -72.5% (active) | 45.5% |
| COc1ccc(/C=N/NC(=O)c2ccc(-n3cc(-c4ccccc4)nn3)cc2)cc1OC | 97.6% | 100% | 94% | 107% | 106% | 94% | 89.2% | 76.7% | 94.5% | 88.8% |

— PubChem BioAssay (NCI)
